Data published in PubChem BioAssay AID1053127 (Broad Institute, 2014).
Results with a measured potency or affinity are listed apart.

assay: YAP1 overexpression rescue of CTGF inhibition – DLD1 cells, RT-qPCR, cherry-pick, mechanism study for YAP1 pathway inhibitor project, dose response (AID 1053127); settings: DLD1 YAP1-overexpressing, CTGF mRNA qPCR, 24 h; series mostly up to 26 µM; CTGF fold change (delta-delta-Ct), lower = inhibition: at the top concentration;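 active = compounds whose fitted curve of lowered CTGF expression reaches half effect within a set concentration limit; inconclusive = flat moderate drop in CTGF, or unreliable curve fit; inactive = the rest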

CTGF fold change (delta-delta-Ct), lower = inhibition, inactive:
CNC[C@H]1Oc2c(NC(=O)Nc3cccc4ccccc34)cccc2C(=O)N([C@H](C)CO)C[C@@H]1C 0.844 unspecified, COc1ccccc1NC(=O)N1CCCCN2[C@@H](CO)[C@H](c3ccc(-c4cccc(C#N)c4)cc3)[C@@H]2C1 1.01 unspecified, CCCNC(=O)N1[C@H](C#N)[C@@H](c2ccc(C#Cc3cccc(F)c3)cc2)[C@@H]1CO 3.14 unspecified, N#Cc1cccc(-c2ccc3c(c2)[C@@H]2[C@@H](CCN2S(=O)(=O)c2ccc(F)cc2)[C@H](CO)N3)c1 1.06 unspecified, CC(C)(C)[S@](=O)N1Cc2cc(C(=O)NCc3ccccn3)nc(-c3cccc(-c4ccccc4F)c3)c2[C@@H]1CCO 1.52 unspecified, C[C@@H]1CN([C@@H](C)CO)C(=O)c2cc(C#Cc3ccccc3)cnc2O[C@@H]1CN(C)C(=O)c1ccccc1 1.05 unspecified, O=C(Nc1cccc(F)c1)N1CCCCN2[C@H](C1)[C@H](c1ccc(C#Cc3cccnc3)cc1)[C@@H]2CO 0.942 unspecified, O=C(Nc1ccc2c(c1)[C@H]1C[C@@H](CC(=O)N3CCc4ccccc4C3)O[C@@H](CO)[C@H]1O2)c1ccc2c(c1)OCO2 0.836 unspecified, COc1ccc(S(=O)(=O)Nc2ccc3c(c2)C(=O)N([C@@H](C)CO)C[C@H](C)[C@@H](CN(C)S(=O)(=O)c2ccc(Cl)cc2)OCCCC[C@@H](C)O3)cc1 1.31 unspecified, O=C(CC1CC1)N1CC(=O)N2[C@H](CO)[C@@H](c3ccc(C#Cc4cccc(F)c4)cc3)[C@H]2C1 0.887 unspecified, Cc1ccc(S(=O)(=O)N2CC[C@H]3[C@H](CO)Nc4ccc(-c5cccc(C(=O)N(C)C)c5)cc4[C@H]32)cc1 1.09 unspecified, CN1C(=O)c2cc(NS(=O)(=O)c3ccccc3F)ccc2OC[C@@H]2O[C@@H](CC(=O)NC3Cc4ccccc4C3)CC[C@@H]21 1.29 unspecified, COc1ccccc1S(=O)(=O)N1CC[C@@H]2[C@H]1c1cc(-c3cccc(C#N)c3)ccc1N(C)[C@H]2CO 0.771 unspecified [at 23.5 µM], O=C(c1cccc(F)c1)N1CCCCN2[C@H](CO)[C@H](c3ccc(C#CC4(O)CCCC4)cc3)[C@@H]2C1 0.87 unspecified, CO[C@@H](CN(C)S(=O)(=O)c1ccc(C)cc1)[C@@H](C)CN([C@H](C)CO)S(=O)(=O)c1cccc(Cl)c1 0.886 unspecified, C[C@@H]1CN([C@H](C)CO)C(=O)c2cccc(NC(=O)c3nc4ccccc4s3)c2O[C@H]1CN(C)C(=O)Nc1ccc2c(c1)OCO2 0.577 unspecified [at 23.5 µM], C[C@@H]1CN([C@H](C)CO)C(=O)c2ccccc2-c2ccccc2CO[C@@H]1CN(C)Cc1cccc2c1OCCCO2 0.917 unspecified, CCS(=O)(=O)Nc1ccc2c(c1)C(=O)N(C)[C@H]1CC[C@H](CC(=O)N3CCN(C)CC3)O[C@H]1CO2 1.29 unspecified, COCC(=O)N1CC[C@@H]2[C@H](CO)Nc3ccc(C#Cc4ccc(F)cc4)cc3[C@@H]21 0.882 unspecified, COCC(=O)N1CC(=O)N2[C@H](CO)[C@@H](c3ccc(C#CC4CC4)cc3)[C@H]2C1 0.911 unspecified, O=S(=O)(c1ccccc1)N1CCCCN2[C@H](C1)[C@@H](c1ccc(C#CC3CCCC3)cc1)[C@@H]2CO 0.946 unspecified, C[C@H](O)C#Cc1ccc([C@H]2[C@@H](CO)N3CCCCN(C(=O)c4ccc5c(c4)OCO5)C[C@@H]23)cc1 0.952 unspecified [at 23.5 µM], C[C@@H]1CN([C@@H](C)CO)C(=O)c2cc(NC(=O)Nc3ccccc3)ccc2O[C@@H](C)CCCCO[C@@H]1CN(C)C(=O)Nc1ccccc1 1.02 unspecified, C[C@@H]1CN([C@@H](C)CO)C(=O)c2ccccc2-c2ccccc2CO[C@@H]1CN(C)S(=O)(=O)c1cn(C)cn1 1.32 unspecified, COc1ccccc1C#Cc1ccc([C@H]2[C@H](CO)N3CCCCN(C(=O)C4CCC4)C[C@@H]23)cc1 0.643 unspecified, COc1cccc(-c2ccc([C@@H]3[C@@H](C#N)N(C(=O)Cc4ccncc4)[C@@H]3CO)cc2)c1 1.08 unspecified, COc1cccc(C#Cc2ccc3c(c2)O[C@@H](CN(C)C(=O)CN2CCOCC2)[C@@H](C)CN([C@@H](C)CO)S3(=O)=O)c1 1.36 unspecified, O=C([C@H]1[C@H](CO)[C@H]2Cn3c(ccc(-c4ccc(F)cc4)c3=O)[C@H]2N1Cc1cocn1)N1CCCCC1 0.918 unspecified
